According to PubChem BioAssay AID1508600 (Functional Genomics Laboratory (NCATS/FGL), 2020):
The whole screen tested about 53,000 sequences, of which about 3,700 (7%) were called active.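 Rule for the calls: active = gene knockdowns whose robust z-score for IL-1 alpha signal is at least 2 or at most -2, so actives lie on both sides; inactive = the rest.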 The entries come from a sample that favours actives as a whole.

experiment: Components of the Cytosolic LPS Sensing Pathway: Gene Identification via Genome-wide siRNA Screen; conditions: RAW264.7 macrophages, IL-1a HTRF, actives lie on both sides, screened at 100 nM (by protocol), cells primed 5 h with Pam3CSK4 first
From the text: Non-canonical inflammasome activation by cytosolic LPS is a critical component of the host response to Gram-negative bacterial infection, however we lack a comprehensive understanding of the cellular processes that control this pathway. Here we describe a genome-wide siRNA screen to identify genes regulating the mouse macrophage IL-1 alpha response to cytosolic LPS.
RAW264.7 cells were maintained in complete DMEM media, comprising DMEM with 4.5 g/L glucose, 10% FBS (Gemini Bio-Products, West Sacramento, CA), 2 mM Glutamine (Lonza) and 20 mM HEPES (Lonza), hereafter complete DMEM.
The RNAi screen was conducted in 384-well format using the Ambion Silencer Mouse Genome siRNA Library (#4391425), which consists of three unique, nonoverlapping, nonpooled siRNAs for each of 17,000 gene targets. siRNA reagents ([…]) were stamped into 384-well white flat-bottom microplates (Corning, 3570) using a Velocity11 VPrep liquid handling system (Agilent) integrated into a BioCel robotic platform (Agilent) in columns 1-22, leaving columns 23-24 empty for negative (Ambion, Negative control #1) and positive (mouse Casp4) controls, respectively. The median value of each plate's negative control column was used to normalize sample wells, and the positive control was used to assess transfection efficiency and assay performance.
Lipofectamine RNAiMAX Transfection Reagent ([…]; Invitrogen) was added in […] serum-free, antibiotic-free media to plate wells using a Thermo Scientific Matrix WellMate and Microplate Stacker. Plates were incubated for 45 min at room temperature to allow for the sufficient formation of siRNA-lipid complexes. Cells were seeded at a density of 1x10^4 cells per well in 20 microL media containing 20% (vol/vol) FBS without antibiotics. The final concentration of siRNA in each well was 100 nM. Cells were cultured for 48h at 37 degrees C in 5% CO2 before addition of […] of TLR ligand Pam3CSK4 for 5 hours. The medium was then removed, replaced with […] growth media and cell were transfected with […] of LipidA and TransIT-TKO (Mirus) for 24 hour. At the end of the LipidA treatment, […] of supernatant was transferred to a 384 Greiner Bio-one non-binding low volume plate and […] of IL-1a HTRF reagent (Cisbio, 62MIL1APEH) was added and incubated at room temperature overnight. The plates were read on an EnVision plate reader (PerkinElmer). Cell viability was measured by adding 20ul Cell Titer Glo to the original plate and running a luminescence read on the EnVision. The quantified IL-1a signal for each siRNA gene-targeted well was divided by the median of the negative control wells and multiplied by 100 to achieve a negative control normalized value for each well/siRNA. This normalized value was then used to generate a robust z-score by first taking the log of each value and then by subtracting the median and dividing by the […].

z-score, active:
GGUGCGCUUCUAUGUUCCUTT against Ssrp1 2.38
GGCAACACUGUGGCUAAGUTT against Ankrd13d 2.74
GGUCCACCUCAACAAGCUATT against Zfp536 2.57
GGGCAAGUUCCAUCUCCUUTT against Cdc42ep2 -2.2
CGUAUUGCCUUAGUGUAUGTT against Olfr433 -2.7
GGUAGAUGAUGAAAAACAATT against Erich3 -2.02
GGCAGACUGCUGACAUAUGTT against Cd37 -2.44
GGUGGCUGAAGAUGUGACUTT against Ttyh1 -3.46
GUACCAGAAGUGAGUUCAGTT against Leap2 -2.97
CCUCUUAUAUGCAUGUGGCTT against Olfr410 -2.13
GGACGAUUCUUUUCUCCAGTT against Surf1 -2.07

z-score, inactive:
GCUCCUAAUGGAAAGAACGTT against Pla2g4d 0.0914
GGACAAAAGACACAUGUUGTT against Miip -0.674
GGAUCUUCAGGAAAACAGATT against Fam181b -0.955
GGCAUAUGCACUUUAUUUCTT against Cep97 -0.339
GGUGUUUUGUGAAUUGAAATT against Leprotl1 -1.05
GGAUGUGUUACUUACCAAATT against Map4 0.607
CGGGUUCUACUAUCAUGCATT against Ltbp4 0.259
GCAACAGUGAAAUAGCACATT against Krit1 0.179
GGAGAGAAACUGCGUGUAATT against Sla 1.46
GGUAGCUGAAGAAGACUUCTT against Reg2 -0.591
GGGUGGUGUUCCAUGACAGTT against Ubp1 -1.82
GUCACUAUUAAGACACUUATT against Nudcd3 0.157
GGUGAAGAAGGAGACAAAGTT against Tmem43 0.347
GCACGGAUUAAUGUGAUGATT against Ilk 0.406
GGCCUAAUGAAUUUGGUCATT against Ubxn7 0.93
GCGGGAGAGCUAUGAAACATT against Mrps21 -0.0502
GAUCUUAUAUGUUGGUGGUTT against Vmn1r29 -0.31
CCUGUGCCUCGUUUUAUUUTT against Fam161a 0.807
GCUGUGACUCUACUGGAGGTT against Zfp397 0.746
GGAUUCUGGGCUGAAUGGGTT against Pcdh18 -0.491
GCCAACCUUCAAGGAAUAUTT against Cyp2b10 1.4
CCUUAAGCAGAGUUCAAAGTT against Timm22 0.197
GGACAUUAUUUCUAUAUGGTT against Eif4e2 -1.2
GCCGGAUCUAUUAAAGAAATT against Hdac2 0.134
CCUCCAGUUCAGAAUUCUATT against Surf4 0.634
GGCAAUGAAUUUAACAAUCTT against Zfp874a -0.351
GGGAAGAAAAUGAAAGGUUTT against Cdk5rap2 -1.14
GCUCUCAUCAGACUUCGAGTT against Zfp202 0.0887
CGCCGCAGUAUUAAUGGCUTT against Nxph4 0.225
CCAACAUCCUUAAGCGGCUTT against Lonp1 -0.161
GGUUCUGGAUUUCUGUUUUTT against Phf24 -1.38
GGUACAAACACGAUCAAGGTT against Aox4 0.654
CGAAUGAGAUUUUCACUCUTT against Tek 1.07
GGUCACAAUGGUUUAAGGATT against Tacr1 -0.943
GGUCACAGUUGGCAAAGAUTT against Myh11 -0.521
GGACUACAUAAGGAAGGUUTT against Ccdc130 1.64
GGCUGUUCCAGAGAUUGUGTT against Mela -0.29
CCCGGUUCUUAGGUUUGUATT against Prr15l 1
GCUCUUGGUCCGUCUUCAGTT against 6030452D12Rik -1.76
GGCCUGCCGGAGAUAAAGATT against Tex43 -0.759
GCUGUUAGACCUCUUGAUUTT against Olfr1164 0.0632
CGGCCUGACAUCAACCUUGTT against Fam193b -0.915
CGGGAAGAGUACUUGUUUUTT against Cfl1 0.153
